The experiment addresses FXR LBD (GAL4 fusion) (UniProt Q96RI1). Nature of the experiment: luciferase reporter transactivation, fold of solvent control; higher = stronger receptor activation. Particulars: HEK293T, exposure time: 24 h. How it is done: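 HEK293T cells were transiently transfected with a GAL4-DBD fused to the ligand-binding domain of a human nuclear receptor (PPARα, PPARγ, PPARδ, FXR, LXRα, PXR, RARα or CAR), the GAL4-(UAS)5-TK firefly luciferase reporter and a Renilla luciferase normalisation plasmid. Cells were exposed to compound for 24 h in 0.5% DMSO. Firefly/Renilla luciferase was expressed as fold of the solvent control (=1). Values are the mean of 2-3 biological replicates; receptor agonists were used as positive controls.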
(In a reporter assay the amount or activity of a reporter protein is the signal.)

The structures appear in SMILES notation.

FXR LBD (GAL4 fusion), sequence (Q96RI1 whole entry, looked up, the tested form may be a part): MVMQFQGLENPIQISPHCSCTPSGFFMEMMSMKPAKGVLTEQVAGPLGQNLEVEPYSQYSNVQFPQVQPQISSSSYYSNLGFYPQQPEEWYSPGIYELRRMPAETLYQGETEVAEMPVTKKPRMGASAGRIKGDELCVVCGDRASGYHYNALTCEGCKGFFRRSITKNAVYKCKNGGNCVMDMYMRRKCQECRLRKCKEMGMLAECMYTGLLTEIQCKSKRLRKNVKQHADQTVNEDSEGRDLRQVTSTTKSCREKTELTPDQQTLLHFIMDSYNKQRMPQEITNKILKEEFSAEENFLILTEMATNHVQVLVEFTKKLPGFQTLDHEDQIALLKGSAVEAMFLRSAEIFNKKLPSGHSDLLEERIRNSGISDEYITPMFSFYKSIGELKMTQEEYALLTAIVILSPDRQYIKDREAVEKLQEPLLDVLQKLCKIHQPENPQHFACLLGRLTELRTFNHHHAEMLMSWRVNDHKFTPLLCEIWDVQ

`O=C(O)C(F)(F)C(F)(F)F` [perfluoropropanoic acid] returned a luciferase reporter transactivation (concentration: 1 µM) of 1.54; a luciferase reporter transactivation (concentration: 5 µM) of 1.63; a luciferase reporter transactivation (concentration: 10 µM) of 1.39; a luciferase reporter transactivation (concentration: 25 µM) of 0.693; a luciferase reporter transactivation (concentration: 50 µM) of 1.46; a luciferase reporter transactivation (concentration: 100 µM) of 1.43. Moreover, the luciferase reporter transactivation runs as follows: (concentration: 250 µM) 1.27; (concentration: 500 µM) 1.62.

Regarding `NS(=O)(=O)C(F)(F)C(F)(F)C(F)(F)C(F)(F)C(F)(F)C(F)(F)C(F)(F)C(F)(F)F` [perfluorooctane sulfonamide], the luciferase reporter transactivation is 0.705 (concentration: 1 µM); 0.788 (concentration: 2.5 µM); 1.1 (concentration: 5 µM); 0.752 (concentration: 10 µM); 1.01 (concentration: 100 µM).

For the origin of these results see the supplement of paper PMC11402862.
